Bioassay records deposited in PubChem BioAssay by several laboratories.
APP 5UTR inh: APP translation inhibition. SH-SY5Y APP 5'UTR-luciferase reporter, luminescence. 190,000 compounds, 0.82% hits. AID 1285. inhibition, % at 2 µM;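 active = inhibition above a set limit, derived from the sample mean plus 3 SD, cut at about 45% in these data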
KLF5 inh: suppresses KLF5 promoter-driven expression; AID 1700; DLD-1 KLF5 promoter-luciferase reporter, luminescence; 290,000 compounds, 0.23% hits; inhibition, % at 5 µM;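 active = inhibition above a per-plate limit of that plate's mean compound inhibition plus 3 SD, cut at about 60% in these data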;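 also: 0% = DMSO wells and 100% = LY294002 at 200 µM; higher means less KLF5 promoter-driven luciferase light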
aSyn 5UTR inh: 5' untranslated region of α-synuclein, MLPCN primary screen; 300,000 compounds, 0.82% hits; alpha-synuclein 5'UTR reporter, inhibitor activity; AID 1813; inhibition, % (tested at 7.5 µM); in the data active = inhibition above about 60%;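 also: H4 neuroglioblastoma cells stably carrying SNCA 5'UTR luciferase fusion; 0% = DMSO wells and 100% = positive control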
BaF3 parental: counter-screen for JAK2V617F inhibitors: parental Ba/F3 viability inhibitors; CellTiter-Glo ATP luminescence; inhibition, % at 5.6 µM; 220,000 compounds, 1.1% hits;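 active = inhibition above a per-campaign cutoff, the mean inhibition of all tested compounds plus 3 SD, cut at about 27% in these data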;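 also: 0% = DMSO wells and 100% = JAK Inhibitor I control wells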
Ba/F3 V617F tox: lowers viability of Ba/F3 cells expressing EpoR and JAK2V617F. ATP luminescence. inhibition, % at 5.6 µM. 220,000 compounds, 1.1% hits. AID 1446;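 active = inhibition above the campaign mean plus 3 SD over all tested compounds, cut at about 24% in these data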;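 also: cytokine-independent growth of Ba/F3 cells driven by EpoR plus mutant JAK2; 0% = DMSO-treated cells and 100% = JAK inhibitor I control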
IEC-6 tox: IEC-6 cytotoxicity, counter-screen for KLF5 inhibitors; luminescence viability; inhibition, % at 5 µM; 290,000 compounds, 0.78% hits; in the data active = inhibition above about 22%;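 also: 0% = plate median of test compound wells and 100% = cytotoxic reference compound wells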
Numbers without * were called inactive; . = no result shown. Compounds with a hit are over-represented: about 2.1% of the library has one in this group of screens.

SMILES	APP 5UTR inh	KLF5 inh	aSyn 5UTR inh	BaF3 parental	Ba/F3 V617F tox	IEC-6 tox
Oc1ccc(CN2CCN(c3ccccc3)CC2)c2cccnc12	-7	-1	80*	5	0	0
O=C(Nc1ccc2c(c1)nc1n2CCN(C2CCCCC2)C1)NC1CCCCC1	-8	-22	-6	30*	7	1
CC1=CC(=O)C=C(C)C1=NOS(=O)(=O)c1ccccc1	80*	0	12	48*	76*	7
CC(NC(=O)Cn1ncc(Cl)c(Cl)c1=O)C12CC3CC(CC(C3)C1)C2 (configuration not stated)	96*	-6	88*	75*	63*	25*
COc1ccc(CNc2cc(C)nc3ncnn23)c(OC)c1	-4	-13	38	31*	6	-2
Cc1coc2cc3oc(=O)c(CCC(=O)N4C[C@H]5C[C@@H](C4)c4cccc(=O)n4C5)c(C)c3cc12	.	-13	1	.	.	10
COc1ccc(NCc2ccc([N+](=O)[O-])s2)cc1	49*	-30	-50	5	-2	-7
CCOc1ccc(CCNC(=O)COC(=O)c2c(C)nn(-c3ccccc3)c2C)cc1OCC	.	-8	8	.	.	3
CCOc1cc(Br)ccc1S(=O)(=O)N1CC(C)OC(C)C1 (configuration not stated)	12	-21	-7	93*	1	3
COCc1ccc(C(=O)NC2CCCc3c2cnn3-c2cc(C)cc(C)c2)s1 (configuration not stated)	.	-24	4	.	.	7
NNC(=O)c1cc2c(s1)CCCCCC2	70*	-2	2	5	-3	7
Nc1ccccc1C(=O)NCC1(c2ccccc2)CCCC1	.	-5	-8	.	.	-4
COc1ccc(NC(=S)N2CCN(c3ncccn3)CC2)cc1	8	-27	13	3	0	-1
CCO[C@@H]1OC(C(=O)NCc2nc3ccccc3[nH]2)=C[C@H](C(C)(C)C)[C@H]1CCCO	.	.	85*	.	.	.
O=C1c2ccc3c4c(ccc(c24)C(=O)N1c1cccc(O)c1)C(=O)N(c1cccc(O)c1)C3=O	.	0	68*	18	13	14
NC(=O)c1sc2nc3c(c(-c4ccc(Cl)cc4)c2c1N)CCCC3	.	2	66*	4	0	1
COC(=O)c1cc(C)nc2c1C(=O)C(=O)C=C2N1CCOCC1	.	26	37	.	.	20
CCc1c(C)nc2ncnn2c1NCCc1ccc(OC)c(OC)c1	8	-12	7	7	-1	1
Nc1ccc(C(=O)NC23CC4CC(CC(C4)C2)C3)cc1	.	-40	1	.	.	4
CCc1noc(C)c1C(=O)Nc1cc(S(=O)(=O)N2CCOCC2)ccc1OC(C)C	.	.	22	.	.	.
CN(C)c1ccc(CCc2ccc(N)cc2)cc1	.	.	84*	.	.	.
Cc1ccc(NC(=O)CSc2nc3c(c(=O)[nH]2)CCC3)c(C)c1	.	-4	0	.	.	10
COc1cc(-c2ccc(=O)[nH]n2)ccc1OC(F)F	.	-15	87*	-7	-2	-3
c1ccc(-c2nnc(-c3ccccn3)nn2)nc1	.	.	-122	.	.	.
COc1ccc(/C=C(\CC(=O)O)c2nc3ccccc3s2)cc1O	-14	-20	-9	4	-2	7
SMILES	APP 5UTR inh	KLF5 inh	aSyn 5UTR inh	BaF3 parental	Ba/F3 V617F tox	IEC-6 tox
CC(=O)c1cccc(NC(=O)c2cc(S(=O)(=O)N3CCOCC3)cs2)c1	.	-13	0	.	.	11
Fc1cccc(CNc2ncnc3cc(Cl)ccc23)c1F	.	9	-8	.	.	4
O=S1(=O)C=C(Sc2nc3ccccc3s2)c2ccccc21	96*	19	-14	105*	101*	72*
Cc1ccc2nc3cc([N+](=O)[O-])cc([N+](=O)[O-])c3cc2c1	62*	-32	.	7	1	-2
Cc1cccc(N2C(=O)c3cccc4c(N5CCCCC5)c([N+](=O)[O-])cc(c34)C2=O)c1C	20	-10	62*	5	-1	0
Cc1c(NC(=S)/C=C2\N(C)c3ccccc3C2(C)C)c(=O)n(-c2ccccc2)n1C	8	-55	2	50*	8	-7
O=C(CSc1nnnn1C1CCCCC1)Nc1ccc(F)cc1	6	-29	-2	56*	-3	-6
S=C(Nc1cccnc1)Nc1cccc2cnccc12	-1	-3	66*	11	7	4
COC(=O)c1ccc(Oc2cc(C)nc(SC)n2)cc1	86*	12	27	5	1	7
CCc1nc(SCc2ccccc2C)n[nH]1	.	-37	-35	.	.	6
Cc1ccc(C#CC[N+]2(CC#Cc3ccc(C)cc3)CCCCC2)cc1	10	28	19	78*	96*	15
COc1ccc(N=C2C(=Nc3ccc(OC)cc3)N(c3ccc(N(C)C)cc3)C(=S)N2c2ccc(OC)cc2)cc1	1	-25	99*	-4	-5	1
COCCC(=O)N1CCC(Oc2ccc(C(=O)NC3CCOC(C)(C)C3)cc2)CC1 (configuration not stated)	.	-19	24	.	.	8
Cc1ccccc1-c1nc(CN2CCC(C(=O)NCCCN3CCCC3)CC2)c(C)o1	-1	19	-33	8	2	0
CCOC(=O)N1CCN(C2CCCN(C(=O)c3ccccc3N(C)C)C2)CC1 (configuration not stated)	.	-26	10	.	.	-5
Cc1nc(-c2cc(-c3nc(-c4ccc(C(F)(F)F)cc4)no3)no2)cs1	.	-4	-6	61*	-1	1
Cc1cccc(OC(C)C(=O)Nc2ccccc2C(=O)N2CCCCC2)c1 (configuration not stated)	.	-5	1	.	.	6
Cc1ccc(CN2CC(C(=O)N(C)CC(=O)Nc3cccc(F)c3)CC2=O)cc1 (configuration not stated)	.	-8	21	.	.	-1
COC(CN(C)C(=O)c1cn(C)c2ccc(S(=O)(=O)N(C)C3CCCCC3)cc2c1=O)OC	.	-10	11	.	.	-7
CCN(CC)S(=O)(=O)c1ccc2c(c1)nc(SCn1nnc3ccccc3c1=O)n2CC	92*	-33	18	4	0	-5
COc1ccc(-n2nnnc2SCC(=O)NCCc2ccccc2)cc1OC	-6	-18	7	6	-1	-4
N=c1ccn(Cc2cccc(F)c2)cc1	.	16	17	66*	71*	-1
CCN(CC)c1ccc(/C=N/NC(=O)c2ccco2)c(O)c1	.	-82	11	1	0	22
